# Assay outcomes from PubChem BioAssay.
# Hits are enriched below; roughly 9.2% of the tested compounds scored in any of these assays.
# Rab9 promoter act = activates the Rab9 promoter. Huh7 Rab9 promoter-luciferase reporter, luminescence, 24 h. Potency, µM (doses to about 9.22 µM), for the others: top-dose activation, negative = inhibition, usual class: activators. actives 2.8% (n = 320,000). AID 485297; further: % of control where 0% means no effect; nearly all actives have a fitted effect of over 60% in size
#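 Cells were plated at 1500 per well in reduced-serum medium with 10% FBS and left 2 h. Compound in DMSO was then added for 24 h at 37 °C. Reporter signal was read by luminescence after 10 min with luciferase detection reagent.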
# FLuc counter = firefly luciferase modulation, counter-screen for miR-21 project. P08659. purified FLuc, Km substrates, luminescence inhibition. Potency, µM (titrated, usually from 57.5 µM), without a hit: at the top dose activity change, negative = inhibition, actives largely listed as inhibitors. actives 6.9% (n = 360,000);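 further: plate controls were vehicle for no effect and reference inhibitor for full effect; nearly all actives have a fitted effect of over 55% in size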
# Target sequence (P08659 whole entry, looked up): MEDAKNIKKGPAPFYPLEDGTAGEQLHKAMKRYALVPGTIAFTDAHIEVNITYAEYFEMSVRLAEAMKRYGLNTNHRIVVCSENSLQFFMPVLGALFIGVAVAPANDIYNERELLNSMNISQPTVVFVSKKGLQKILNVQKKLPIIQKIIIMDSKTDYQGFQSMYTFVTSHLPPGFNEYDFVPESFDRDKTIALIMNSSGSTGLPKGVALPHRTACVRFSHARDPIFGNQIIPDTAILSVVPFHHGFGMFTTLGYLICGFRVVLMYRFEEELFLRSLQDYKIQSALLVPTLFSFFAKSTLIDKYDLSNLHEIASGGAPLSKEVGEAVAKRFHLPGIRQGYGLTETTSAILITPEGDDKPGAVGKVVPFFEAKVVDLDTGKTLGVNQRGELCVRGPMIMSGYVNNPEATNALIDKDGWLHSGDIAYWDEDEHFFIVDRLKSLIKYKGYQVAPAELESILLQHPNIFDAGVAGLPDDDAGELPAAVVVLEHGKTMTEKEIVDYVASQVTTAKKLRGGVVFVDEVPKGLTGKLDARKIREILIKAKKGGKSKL
#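 Biochemical qHTS of compounds, final roughly 60 µM downward over six points, against 10 nM purified firefly luciferase using Km concentrations of substrates (10 uM D-luciferin, 10 uM ATP) in Tris acetate pH 7.5 buffer; luminescence output.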
# NPC1 promoter act = activators of NPC1 promoter; AID 485313; Potency, µM (top dose mostly 9.22 µM), without a hit: at the top dose activation, actives largely listed as activators; Huh7 NPC1 promoter luciferase reporter, 24 h; actives 2.4% (n = 320,000); further: % of control where 0% means no effect; nearly all actives have a fitted effect of over 60% in size
#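 Quantitative HTS used a cell-based reporter: Huh7 cells stably bearing the NPC1 promoter upstream of luciferase were treated with compounds for 24 h, and promoter activation was read as luminescence.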
# ELG1 DNA repair = ELG1-dependent DNA repair inhibition; HEK293T ELG1-luciferase reporter, luminescence, 16 h; DNA damage induced by 5-fluorouridine; actives 2.3% (n = 330,000); AID 504467; Potency, µM (highest dose often 46.1 µM), for the others: at the top dose activity change, negative = inhibition, hits mostly inhibitors; further: on the % scale 0 is the no-effect control and ±100 the full control effect; nearly all actives have a fitted effect of over 55% in size
#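 Luminescence from the luciferase reporter, measured 30 min after ONE-Glo reagent at room temperature, was the read-out. Beforehand, 2,000 cells per well were exposed for 16 hr at 37 °C to 5-fluorouridine together with compound or vehicle.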
# ELG1 genotoxic = induces genotoxicity in HEK293T cells with luciferase-tagged ELG1; Potency, µM (doses to about 46 µM), for inactives: top-dose activity change, positive = activation, most hits filed as activators; AID 504466; HEK293T ELG1-luciferase reporter, luminescence, 16 h; actives 1.3% (n = 330,000); further: % of control where 0% means no effect; nearly all actives have a fitted effect of over 60% in size
#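 Screening used a luciferase reporter fused to human ELG1 in HEK293T cells. Luminescence was read on a CCD plate imager after 16 hr exposure and 30 min ONE-Glo incubation.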
# SMN2 splice up = increases expression of the SMN2 splice variant; HEK293 SMN2-luciferase splicing reporter, luminescence, 30-36 h; Potency, µM (doses to about 46.1 µM), for inactives: at the top dose activity change, positive = activation, hits mostly activators; actives 2.8% (n = 210,000); AID 1458; further: % of control where 0% means no effect; nearly all actives have a fitted effect of over 55% in size
#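 HEK293 cells carry an SMN2 […]–luciferase reporter in which exon 7 inclusion puts luciferase in frame. Cells were plated 10-12 h before compound addition, then incubated 30-36 h at 37C. ONE-Glo luminescence was read; sodium butyrate at 4.5 mM final served as control.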
# * hit, by the source's call; ? = inconclusive; . = no result shown. The call rests on the fitted dose curve; in most records, active means well fitted curve in the direction sought with a large enough effect; inconclusive means small, poorly fitted or top-dose-only effect, or another doubt; inactive means no such curve, though single readings can be large; an effect the other way counts as inactive or inconclusive. Potency means the concentration at half of the fitted maximal effect.
SMILES,Rab9 promoter act,FLuc counter,NPC1 promoter act,ELG1 DNA repair,ELG1 genotoxic,SMN2 splice up
O=C(N/N=C/C=C/c1ccccc1[N+](=O)[O-])c1cccnc1,-2.6%,-0.2%,-0.9%,13.0%,1.3%,.
COc1cccc(/C=C/C(=O)Nc2ccccc2N2CCOCC2)c1,9.0%,16.9µM*,0.4%,?,.,.
C/C(=N/OC(=O)c1ccccc1)c1oc(C)nc1C,1.4%,12µM*,1.4%,?,2.3%,.
CC(C)(C)SCCNC(=O)COc1ccccc1,-3.8%,-7.4%,-3.5%,?,6.7%,7.4%
Cc1ccc(C(=O)NCCc2csc(-c3cccc(F)c3)n2)cc1C,.,19µM*,.,.,.,.
O=C(NCC1CCCO1)C(c1ccc(F)cc1)N(Cc1ccc2c(c1)OCO2)C(=O)c1ccc(CN2CCOCC2)o1 (stereo not given),?,-13.4%,-2.1%,-9.5%,-0.6%,-8.1%
CCc1nnc(NC(=O)C(c2ccccc2)c2ccccc2)s1,0.0%,0.5%,-1.1%,-11.0%,-7.8%,.
COc1ccc(/C=N/c2nc3ccccc3n2CCN2CCCCC2)cc1OC,-2.4%,-8.9%,-2.8%,5.6%,-0.5%,6.6%
CCOC(=O)/C(C#N)=C/c1ccc(-c2ccsc2C(=O)OC)o1,2.51µM*,-18.3%,?,?,16.5%,5.5%
O=c1c2ccccc2cnn1CCOc1cccc(Br)c1,?,9.53µM*,3.55µM*,?,?,.
O=S(=O)(NCc1ccccc1)[C@@H]1CC2C=CC1C2 (stereo not given in full),-5.0%,2.1%,0.1%,11.5%,0.5%,.
COc1ccc(-c2ccc(NS(=O)(=O)c3cccc([N+](=O)[O-])c3)cc2)nn1,-1.1%,1.8%,-0.4%,12.3%,-2.7%,.
COc1cc(C(=O)O)c2ccccc2n1,-0.4%,-9.8%,-4.8%,-6.3%,0.4%,.
O=C1OCCC1Sc1nnc(-c2ccc(Cl)cc2Cl)o1 (stereo not given),-3.6%,1.35µM*,-0.1%,-22.4%,-5.0%,.
O=C(Nc1ccccc1C(=O)Nc1nnc(C(F)(F)F)s1)c1ccccc1,-39.1%,?,-30.8%,4.61µM*,-13.8%,.
O=C(CSc1n[nH]c(-c2ccc(Br)cc2)n1)NC1CCCC1,.,.,.,?,-0.2%,.
O=C(CN1C(=O)C2(SCC(=O)N2c2cccc(F)c2)c2ccccc21)NCCc1ccccc1 (stereo not given),.,-0.5%,.,.,.,.
COc1ccc(OCc2nc(-c3ccc(OC)c(OC)c3)no2)cc1,.,-15.7%,.,.,.,-14.3%
Cc1cc2nc(-c3ccc(SCC(=O)Nc4ccc5c(c4)OCCO5)nc3)[nH]c2cc1C,3.98µM*,0.338µM*,2.82µM*,?,?,?
O=C(O)Cn1ccc2cc(S(=O)(=O)N3CCCCCC3)ccc21,-1.3%,4.0%,0.4%,21.3%,1.4%,2.1%
COc1cc(/C=C2/SC(=S)N(CC3CCCO3)C2=O)ccc1O (stereo not given),-2.7%,10.7µM*,-0.7%,?,16.0%,4.3%
COc1ccc2nc(N/C(N)=N/C(=S)Nc3ccc(C)c(C)c3)nc(C)c2c1,-27.4%,-18.4%,-26.9%,-25.9%,-7.1%,-34.8%
O=C(COc1cc(Cl)c(Cl)cc1Cl)NC(=O)Nc1ccc2c(c1)OCCO2,?,21.3µM*,?,?,?,17.8µM*
CN1CCc2c(sc3c2C(=O)NC(c2ccc(OC(=O)c4ccc(C(C)(C)C)cc4)cc2)N3)C1 (stereo not given),.,10.7µM*,.,.,.,-1.1%
COc1ccc(-c2nnc(SCC(=O)Oc3c(C)cccc3C)o2)cc1OC,.,-1.8%,.,.,.,.
SMILES,Rab9 promoter act,FLuc counter,NPC1 promoter act,ELG1 DNA repair,ELG1 genotoxic,SMN2 splice up
COc1ccc(-c2ccnc(-c3ccncc3)n2)cc1,-25.6%,?,-32.9%,7.8%,8.0%,.
CC(C)c1ccc(C(=O)OCC(=O)NC2CCCC2)cc1,-10.8%,?,-0.8%,?,1.7%,.
CCOC(=O)N1CCc2c(sc(NCc3cccc(F)c3)c2C(=O)Nc2ccc(OCC)cc2)C1,.,23.9µM*,.,.,.,.
Cc1nc2ccccc2c2oc(C(=O)NCC3COc4ccccc4O3)cc12 (stereo not given),-14.7%,-5.5%,-3.8%,14.6µM*,-11.3%,-51.2%
O=C(CNC(=O)c1cccs1)c1ccc(Cl)cc1,0.501µM*,6.01µM*,1.12µM*,?,?,.
COc1ccc2cc(/C(C)=N/NC(=O)C3CC3)ccc2c1,2.82µM*,2.39µM*,2.51µM*,?,18.3µM*,15.8µM*
CCOc1c(Nc2ccc(C(C)C)cc2)c(=O)c1=O,0.7%,13.5µM*,-2.3%,6.6%,1.3%,.
N#CCC(=O)N/N=C\c1cc(Br)ccc1OC/C=C/c1ccccc1,?,-4.0%,?,?,?,.
Cc1ccc(NC(=O)c2ccc(C)cc2)cc1,0.251µM*,0.849µM*,0.447µM*,?,?,.
O=C(O)COc1ccc2c(c1)O/C(=C\c1ccco1)C2=O,1.2%,?,-0.7%,24.3%,0.4%,.
CC(=O)Nc1ccc(NS(=O)(=O)c2ccc3c(c2)oc(=O)n3C)cc1,1.3%,-1.0%,-1.5%,-5.1%,-0.3%,.
CC(Oc1ccc(Br)cc1)C(=O)Nc1ccncc1 (stereo not given),-11.9%,3.0%,-4.4%,5.17µM*,-11.1%,4.4%
CC1CCN(c2ccc(NC(=O)c3ccc(Br)o3)cc2)CC1,1µM*,1.9µM*,1µM*,?,1.46µM*,.
Cc1ccccc1NC(=O)CCCSc1nc2ccccc2s1,-0.3%,?,-0.1%,16.0%,1.8%,0.9%
Cc1c(NS(=O)(=O)c2ccc3c(c2)NC(=O)CC(=O)N3)cccc1[N+](=O)[O-],7.2%,-2.2%,-3.6%,1.6%,-0.1%,.
COc1ccc(/C(N)=N/OC(=O)c2cc(-c3ccccc3)nc3ccccc23)cc1,-1.4%,?,2.1%,7.0%,-3.3%,-15.6%
O=C(Nc1nc(-c2ccccc2)cs1)C1CCCN(S(=O)(=O)c2cccc([N+](=O)[O-])c2)C1 (stereo not given),2.5%,-4.3%,0.3%,16.4µM*,-0.8%,-41.3%
COc1cc2c(cc1NC(=O)COc1ccccc1OC)oc1ccccc12,-4.4%,3.0%,13.5%,0.0%,?,6.4%
COc1ccc(Cc2nnc(NC(=O)c3cccs3)s2)cc1,0.9%,?,-0.1%,?,?,-7.0%
Cc1ccccc1C1CCCN(Cc2nc(C3CC3)no2)C1 (stereo not given),12.3%,-0.5%,-2.7%,-9.1%,-4.2%,.
Clc1ccc(COn2c(-c3ccccc3)nc3ccccc32)cc1,-0.7%,-13.5%,-7.7%,10.4%,-3.1%,-9.3%
COc1ccc(CCNC(=O)c2cc(-c3ccncc3)nc3c(Cl)cccc23)cc1OC,-6.9%,-1.1%,-2.6%,?,-11.3%,25.8%
O=C(Nc1ccc(-c2nc3cccnc3s2)cc1)c1cccnc1Cl,0.794µM*,1.69µM*,0.316µM*,?,0.82µM*,.
